Screening data: PubChem BioAssay, National Center for Advancing Translational Sciences (NCATS)
MCF10A rereplic = A quantitative high throughput screen for small molecules that induce DNA re-replication in MCF 10a normal breast cells; MCF 10A DNA re-replication, Hoechst nuclear intensity, 48 h; Potency, µM (doses to about 46.1 µM), for the others: at the highest dose activity, positive = re-replication, usual class: activators; 350,000 tested, 2.9% active; note: % of control where 0% means no effect; nearly all actives have a fitted effect of over 50% in size
PINK1 modulator = A Quantitative High throughput Screen to Identify Chemical Modulators of PINK1 Expression; 410,000 tested, 0.2% active; Potency, µM (doses to about 76.6 µM), for the others: at the highest dose activation (PINK1 increase), usual class: activators; AID 624263, 2012; PINK1 immunofluorescence, high-content cytometry, 24 h; active = well fitted activation curve with a large enough effect; inconclusive = small, poorly fitted or top-dose-only effect; cell line not stated here; note: % of control where 0% means no effect; nearly all actives have a fitted effect of over 65% in size
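Stable cell line, 250 cells/well, 12 h attachment; compounds pinned at 5 concentrations, 24 h; CCCP control. Fixed with nuclear dye, primary antibodies 12 h at 10 degrees C, secondary plus cell stain; laser-scanning cytometer read.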
12-LOX inh = Primary qHTS assay for inhibitors of human arachidonate 12S-lipoxygenase (ALOX12): Round 2; purified 12hLO, xylenol orange hydroperoxide absorbance; AID 1671190, 2021; Polyunsaturated fatty acid lipoxygenase ALOX12 (Homo sapiens), P18054; 580,000 tested, 1.1% active; Potency, µM (series often up to 108 µM), without a hit: at the top dose activity change, negative = inhibition, usual class: inhibitors; note: % is set by controls: 0 for no effect and ±100 for the full control effect
Target sequence (P18054 whole entry, looked up): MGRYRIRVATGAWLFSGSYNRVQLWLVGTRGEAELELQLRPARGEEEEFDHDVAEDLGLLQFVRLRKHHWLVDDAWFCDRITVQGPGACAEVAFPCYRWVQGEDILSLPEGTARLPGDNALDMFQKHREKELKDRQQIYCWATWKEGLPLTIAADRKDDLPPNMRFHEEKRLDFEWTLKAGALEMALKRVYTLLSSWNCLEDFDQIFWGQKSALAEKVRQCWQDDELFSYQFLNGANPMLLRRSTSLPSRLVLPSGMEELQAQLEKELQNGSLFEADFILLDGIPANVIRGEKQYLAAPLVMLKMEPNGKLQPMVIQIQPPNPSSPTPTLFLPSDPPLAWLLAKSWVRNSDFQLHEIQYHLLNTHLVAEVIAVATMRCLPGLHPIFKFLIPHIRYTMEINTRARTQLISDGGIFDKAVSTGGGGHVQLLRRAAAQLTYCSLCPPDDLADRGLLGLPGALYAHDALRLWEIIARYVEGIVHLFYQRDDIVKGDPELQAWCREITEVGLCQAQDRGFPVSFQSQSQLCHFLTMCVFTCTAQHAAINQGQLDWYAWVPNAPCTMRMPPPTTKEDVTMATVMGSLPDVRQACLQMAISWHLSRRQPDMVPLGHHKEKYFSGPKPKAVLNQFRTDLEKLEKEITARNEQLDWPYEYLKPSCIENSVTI
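Purified human 12hLO (150 nM final) in 25 mM Hepes, 0.01% Triton X-100, pH 7.0 was preincubated 15 min at room temperature with compound. Then 40 uM arachidonic acid was added, 30 min. Hydroperoxide was read by Fe-XO absorbance ratio 573/405 nm.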
KB-3-1 tox = qHTS assay for MDR1-selective chemotherapeutics: Primary screen using the parental adenocarcinoma cell KB-3-1. KB-3-1 viability, CellTiter-Glo ATP luminescence, 72 h. Potency, µM (top dose mostly 46.1 µM), hits mostly cytotoxic. 400,000 tested, 1.4% active. AID 1347075, 2019; note: % is set by controls: 0 for no effect and ±100 for the full control effect; nearly all actives have a fitted effect of over 60% in size
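Luminescent ATP read-out (CellTiter-Glo) measures survival of drug-naive KB-3-1 cells after 72 h compound exposure at 37 °C. Titration series was screened from lowest to highest concentration, with DMSO vehicle plates as background controls.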
KB-V1 cytotox = qHTS assay for MDR1-selective chemotherapeutics: Primary screen using the drug-selected MDR subline cells KB-V1. KB-V1 MDR cells viability, CellTiter-Glo, 72 h. Potency, µM (top dose mostly 46.1 µM), actives largely listed as cytotoxic. 400,000 tested, 3.4% active. AID 1347076, 2019; note: % is set by controls: 0 for no effect and ±100 for the full control effect; nearly all actives have a fitted effect of over 60% in size
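Potencies derive from concentration-effect curves fitted to normalized luminescence (CellTiter-Glo) of KB-V1 cells treated for 72 h at 37 degrees C in phenol-red-free DMEM containing 10% FBS.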
SW480 rerep = A quantitative high throughput screen for small molecules that induce DNA re-replication in SW480 colon adenocarcinoma cells; SW480 DNA re-replication, Hoechst DNA content imaging, 48 h; Potency, µM (series often up to 46.1 µM), without a hit: at the highest dose re-replication activation, most hits filed as activators; 340,000 tested, 1.8% active; AID 624297, 2012; note: % of control where 0% means no effect; nearly all actives have a fitted effect of over 55% in size
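SW480 cells exposed to compounds for 48 hr at 37 C, 5% CO2, then Hoechst-stained 40 min. Nuclear DNA content imaged by fluorescence scanning (405 nm excitation, 500-530 nm emission); re-replication scored as increased high-intensity nuclei.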
An asterisk follows results filed as active; i = inactive; ? = inconclusive; nt = not tested or not shown; [ ] = remark or other dose. An excerpt weighted towards active compounds, which were near 5.8% of everything screened. Unless noted, calls come from the whole dose curve; as a rule, active = well fitted curve in the direction sought with a large enough effect; inconclusive = small, poorly fitted or top-dose-only effect, or another doubt; inactive = no such curve, though single readings can be large; an effect the other way counts as inactive or inconclusive. Potency is the fitted concentration of half-maximal effect.

SMILES	MCF10A rereplic	PINK1 modulator	12-LOX inh	KB-3-1 tox	KB-V1 cytotox	SW480 rerep
Cc1noc2ncnc(Sc3c(Cl)cccc3Cl)c12	4.5µM*	1%	27%	?	?	?
O=C(On1c(-c2ccccc2)nc2ccccc2c1=O)c1ccco1	?	nt	?	i	i	?
Cn1c(SCc2cccc([N+](=O)[O-])c2)nc2ccccc2c1=O	?	0%	1%	?	2.6µM*	11%
Cc1ccsc1C(=O)N1CCCC(n2cc(-c3nc(C4CC4)no3)nn2)C1 (stereo unspecified)	nt	nt	-7%	nt	nt	nt
CSc1nnc2c(n1)[nH]c1c(C)cccc12	1%	3%[38.3 µM]	-11%	i	i	17%
COc1cccc(/C=C(/C#N)c2nc3ccccc3[nH]2)c1OC(C)C	nt	nt	-28%	nt	nt	nt
CNc1nc2c(c(=O)[nH]c(=O)n2C)n1CCCc1ccccc1	?	4%	9%	i	i	-1%
CCOC(=O)/C(=C\c1ccccc1)C(=O)CCN1CCOCC1	21µM*	-2%	?	i	?	0%
C=CCn1c(SCc2ccccc2Cl)nnc1-c1sc2nc(C)cc(C)c2c1N	10µM*	2%	151%	i	i	18µM*
C[C@]12c3[nH]c4cc(-c5ccco5)ccc4c3CCN1C(=O)[C@@H](CC(=O)NCc1cccc(C(F)(F)F)c1)C[C@@H]2C(=O)N1CCCCC1	-41%	5%	-21%	18µM*	?	?
COC(=O)c1ccc(C(NC(=O)OCc2ccccc2)/C(F)=C/[C@@H](C)C(=O)NCc2ccc(OC)c(OC)c2)cc1 (stereo partly specified)	?	-2%	-27%	?	i	16µM*
CCN(CC)P(=O)(Nc1ccc(C)cc1Br)c1ccc(N(C)C)cc1NC(=O)c1ccco1 (stereo unspecified)	?	?	?	?	18µM*	?
NC(c1ccccc1)c1csc(Nc2cc(Oc3ccccc3)ncn2)n1 (stereo unspecified)	nt	?	35µM*	i	?	nt
O=[N+]([O-])c1ccc(O)c(/C=N/Nc2nn[nH]n2)c1	?	1%	0%	i	i	-11%
COc1ccccc1CNS(=O)(=O)CCNCCc1ccccc1	21µM*	-1%	-5%	i	i	5%
O=S(Cc1cc(Sc2ccccc2)nc(-c2ccccc2)n1)c1ccccc1 (stereo unspecified)	23µM*	16%	0%	?	?	?
O=C(CN1CCN(C(=O)c2ccc(OCC(F)(F)F)nc2)CC1)Nc1ccccc1Cl	nt	nt	1%	nt	nt	nt
CC(C)NC(=O)NC(=O)CN(C)C(C)C(C)(C)C (stereo unspecified)	nt	nt	-10%	nt	nt	nt
O=C(CN1C(=O)CCSc2ccccc21)Nc1ccccc1	-10%	3%[38.3 µM]	6%	i	i	-4%
COc1ccc(-n2cc(-c3ccc(Cl)cc3)[nH]c2=S)cc1	-1%	6%	-28%	i	i	-8%
Cc1c(CCC(=O)NCCCN2CCOCC2)c(=O)oc2c(C)c(O)ccc12	nt	nt	-31%	nt	nt	nt
Cn1c(=O)c2c(ncn2Cc2cccc(Cl)c2)n(C)c1=O	-5%	nt	12%	?	?	5%
COc1ccc(C(=O)Nc2nc3c(s2)CCCC3)cc1S(=O)(=O)N1CCCc2ccccc21	?	-2%	-13%	?	5.2µM*	?
CCNC(=O)/C(C#N)=C/c1c(N(Cc2ccccc2)Cc2ccccc2)nc2ccccn2c1=O	12%	-3%	-6%	?	2.9µM*	-158%
CN(C)CCN(Cc1ccccc1)c1ccnc(N(C)C)c1C#N	4%	-2%	?	i	i	-2%
